Inconclusive results are not listed. Activity calls are given as the source filed them. The call rests on the fitted dose curve; in most records, active means well fitted inhibition curve with a large enough effect; inconclusive means small, poorly fitted or top-dose-only effect; inactive means flat fitted curve, though single readings scatter.
target: Calcium and integrin-binding protein 1 (Homo sapiens) (UniProt Q99828); experiment: Primary qHTS for Identification of Calcium Integrin Binding Protein 1 (CIB1) Competitor (AID 1508620); conditions: CIB1-GST / FITC-alphaIIb peptide fluorescence polarization; series mostly up to 114 µM; activity change, negative = inhibition: at the top concentration;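 further: GST tagged CIB1 binding a fluorescein labelled alphaIIb integrin peptide tracer; top concentration of the series differs between compounds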
Outline: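 CIB1-GST (1 uM final) and compound incubated 15 min at room temperature before adding FITC-alphaIIb peptide tracer (100 nM final). Competition for binding read by fluorescence polarization (ex 480, em 540) after another 15 min at room temperature.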
On the % scale 0 is the no-effect control and ±100 the full control effect.

Chain of Calcium and integrin-binding protein 1 (Homo sapiens) (Q99828 whole entry, looked up): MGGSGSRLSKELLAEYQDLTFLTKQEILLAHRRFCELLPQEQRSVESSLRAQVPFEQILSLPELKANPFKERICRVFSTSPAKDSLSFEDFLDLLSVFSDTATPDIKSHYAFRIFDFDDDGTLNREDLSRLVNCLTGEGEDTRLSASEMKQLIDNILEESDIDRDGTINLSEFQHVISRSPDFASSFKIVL

| Compound | activity change, negative = inhibition |
| --- | --- |
| CO/N=C(/C(=O)N[C@@H]1C(=O)N2C(C(=O)O)=C(Cn3ccc(=N)n3CCO)CS[C@H]12)c1csc(N)n1 | -2% (inactive) |
| CC1CC(C(O)C(C)(C)O)OC2CC3(C)C4(C)CCC5C(C)(C)C(=O)CCC5(C)C4CCC3(O)C12O (centres undefined) | 1.07% [at 57.7 µM] (inactive) |
| C[C@H]1CC(=O)Nc2cccc(-c3cnn(C(C)(C)C)c3)c2N1 | -0.219% (inactive) |
| O=C(CC1C(=O)Nc2ccccc21)OC[C@H]1O[C@@H](OCCc2ccc(O)cc2)[C@H](O)[C@@H](O)[C@@H]1O (some centres undefined) | -5.57% [at 57.7 µM] (inactive) |
| CC1(C)CCC2(C(=O)OC3OCC(O)C(O)C3O)CCC3(C)C(=CCC4C5(C)CC(O)C(OC6OC(COC7OCC(O)C(O)C7O)C(O)C(O)C6O)C(C)(C)C5CCC43C)C2C1 (centres undefined) | -1.91% [at 30.2 µM] (inactive) |
| C/C=C(\C)C(=O)O[C@@H]1CC2[C@@H](CC=C3C[C@@H](O[C@H]4C[C@H](OC)[C@H](O[C@H]5C[C@H](OC)[C@H](O[C@@H]6O[C@H](C)[C@@H](O[C@H]7C[C@H](OC)[C@H](O[C@@H]8O[C@H](CO)[C@@H](O)[C@H](O)[C@H]8O)[C@@H](C)O7)[C@H](OC)[C@H]6O)[C@@H](C)O5)[C@@H](C)O4)CC[C@@]32C)[C@@]2(O)CC[C@H](C(C)=O)[C@@]12C (some centres undefined) | 2.76% [at 12.4 µM] (inactive) |
| CC1CC(=O)C2=C(CCC3(O)C(O)c4c(O)cccc4C(=O)C23O)C1 (centres undefined) | -0.519% [at 57.7 µM] (inactive) |
| C/C1=C\CCC(C)CCO[C@@H]2O[C@H](CO[C@@H]3OC[C@H](O)[C@H](O)[C@H]3OC1=O)[C@@H](O)[C@H](O)[C@H]2O (some centres undefined) | -4.14% [at 57.7 µM] (inactive) |
| CC1(C)CC[C@]2(CO[C@@H]3O[C@H](CO)[C@@H](O)[C@H](O)[C@H]3O)[C@@H](O)C[C@]3(C)C(=CCC4[C@@]5(C)CC[C@H](O[C@@H]6O[C@H](CO[C@@H]7O[C@H](CO[C@@H]8OC[C@@H](O)[C@H](O)[C@H]8O)[C@@H](O)[C@H](O)[C@H]7O)[C@@H](O)[C@H](O)[C@H]6O)C(C)(C)C5CC[C@]43C)[C@@H]2C1 (some centres undefined) | -5.87% [at 30.2 µM] (inactive) |
| C=C(C(=O)OC)C1C(O)CC2(C)C(O)CCC(=O)C2C1O (centres undefined) | 4.79% (inactive) |
| COC(=O)C1=CO[C@@H](O[C@@H]2O[C@H](CO)[C@@H](O)[C@H](O)[C@H]2O)[C@H]2[C@@H]1C=C[C@@]21C=C([C@H](C)O)C(=O)O1 | 4.48% [at 57.7 µM] (inactive) |
| COc1cc(C2Oc3c(OC)cc(CCCO)cc3C2CO)ccc1O[C@H]1O[C@H](C)[C@@H](O)[C@H](O)[C@@H]1O (some centres undefined) | 2.85% [at 57.7 µM] (inactive) |
| C=CC(C)(O)C(O)CC1C(C)(O)C(O)C(O)C2C(C)(C)CCCC21C (centres undefined) | -4.03% [at 57.7 µM] (inactive) |
| C=C1C(O)CC2C(C(=O)O)=COC(O[C@@H]3O[C@H](COC(=O)/C=C/c4ccc(O)cc4)[C@@H](O)[C@H](O)[C@H]3O)C12 (some centres undefined) | 4.72% [at 57.7 µM] (inactive) |
| COc1cc(C2c3cc4c(c(O)c3CC(CO)C2C(=O)O)OCO4)cc(OC)c1O (centres undefined) | -1.28% [at 57.7 µM] (inactive) |
| CCOc1ccc2nc(SCCN3CCOCC3)[nH]c2c1 | -5% (inactive) |
| Cc1cc(C)cc(C(=O)NOCCCCCC(=O)NO)c1 | 1.54% (inactive) |
| C[C@@H]1CC[C@]2(C(=O)O)CC[C@]3(C)C(=CCC4[C@@]5(C)C[C@@H](O)[C@H](O)[C@@](C)(CO)C5CC[C@]43C)C2[C@]1(C)O (some centres undefined) | 3.53% [at 57.7 µM] (inactive) |
| C=CC(C)(CC/C=C(\C)C(=O)OC)OC1OC(COC(=O)CC(C)(O)CC(=O)O)C(OC2OC(CO)C(O)C(O)C2O)C(O)C1O (centres undefined) | 2.04% [at 30.2 µM] (inactive) |
| COC(=O)c1cc(OC)c(O[C@@H]2O[C@@H](C)[C@H](O)[C@@H](O)[C@H]2O)c(OC)c1 | 2.59% [at 57.7 µM] (inactive) |

| Compound | activity change, negative = inhibition |
| --- | --- |
| CC/C=C\[C@H](O)[C@H](O)C1=C(C)C(=O)[C@]2(O1)C(=O)N[C@@](OC)(C(=O)c1ccccc1)[C@@H]2O | 0.43% [at 57.7 µM] (inactive) |
| CC1(C)CC[C@@]2(C(=O)O[C@@H]3O[C@H](CO)[C@@H](O)[C@H](O)[C@H]3O)C(C1)C1=CCC3[C@@]4(C)CC[C@@H](O[C@@H]5O[C@H](C(=O)O)[C@@H](O[C@@H]6OC[C@@H](O)[C@H](O)[C@H]6O)[C@H](O[C@@H]6OC[C@](O)(CO)[C@H]6O)[C@H]5O)C(C)(C)C4CC[C@@]3(C)[C@]1(C)C[C@H]2O (some centres undefined) | 5.32% [at 30.2 µM] (inactive) |
| CC1=CCC(C(C)(C)O[C@@H]2O[C@H](CO[C@@H]3O[C@@H](C)[C@H](O)[C@@H](O)[C@H]3O)[C@@H](O)[C@H](O)[C@H]2O)CC1 (some centres undefined) | -2.96% [at 57.7 µM] (inactive) |
| C=C1CCC2C(C)(C(=O)OC)CCCC2(C)C1CCC(C)CC(=O)O (centres undefined) | -0.87% [at 57.7 µM] (inactive) |
| COc1cc(O)cc(C)c1C(=O)O[C@H]1[C@@H](OC(C)=O)[C@H](n2ccc(=O)[nH]c2=O)O[C@@H]1CO | -7.15% [at 57.7 µM] (inactive) |
| CC1OC(O[C@H]2CC[C@@]3(C)C(CC[C@]4(C)C3CC=C3C5CC(C)(C)CC[C@]5(C(=O)OC5OC(CO)C(OC6OC(COC7OCC(O)C(O)C7O)C(O)C(O)C6O)C(O)C5O)CC[C@]34C)C2(C)C)C(O)C(O)C1OC1OCC(OC2OCC(O)C(O)C2O)C(O)C1O (some centres undefined) | -11.1% [at 12.4 µM] (inactive) |
| CCC1C(=O)N(C)c2cnc(Nc3ccc(C(=O)NC4CCC(N5CCN(CC6CC6)CC5)CC4)cc3OC)nc2N1C(C)C (centres undefined) | -5.09% (inactive) |
| Cc1nc(NC(=O)N2CCCC2C(N)=O)sc1-c1csc(C(C)(C)C)n1 (centres undefined) | 0.193% (inactive) |
| Cc1cc(O)cc(O[C@@H]2O[C@H](CO)[C@@H](O)[C@H](O)[C@H]2O)c1 | -2.84% (inactive) |
| C=C[C@H]1C(O[C@@H]2O[C@H](CO)[C@@H](O)[C@H](O)[C@H]2O)OC=C2C(=O)N3CCc4c([nH]c5ccccc45)C3CC21 (some centres undefined) | 32.4% [at 57.7 µM] (inactive) |
| Nc1ncnc2c1ncn2CCNCCCCCO | -3.92% (inactive) |
| C/C=C(\C)C(=O)OCC1OC(OC2OC(COC(=O)/C(C)=C/C)C(OC3OC(CO)C(OC(=O)/C(C)=C/C)C(OC(=O)/C(C)=C/C)C3O)C(O)C2O)C(O)C(O)C1OC1OC(CO)C(OC(=O)/C(C)=C/C)C(OC(=O)/C(C)=C/C)C1O (centres undefined) | 3.24% [at 30.2 µM] (inactive) |
| C[C@@H]1O[C@@H](O[C@H]2[C@H](O[C@H]3[C@H](O)[C@@H](C(=O)O)O[C@@H](O[C@H]4CC[C@@]5(C)C(CC[C@]6(C)C5CC[C@]57OC[C@@]8(CCC(C)(C)CC85)[C@H](O)C[C@]76C)C4(C)C)[C@@H]3O[C@@H]3O[C@H](CO)[C@@H](O[C@@H]4OC[C@@H](O)[C@H](O)[C@H]4O)[C@H](O)[C@H]3O)O[C@H](CO)[C@H](O)[C@@H]2O)[C@H](O)[C@H](O)[C@H]1O (some centres undefined) | 2.06% [at 12.4 µM] (inactive) |
| CC1=CC2C(CC1OC1OC(CO)C(O)C(O)C1O)C(C)CC(=O)C2C(C)C (centres undefined) | -6.49% [at 57.7 µM] (inactive) |
| CC1(C)CCCC2(C)C=C(C(=O)O)C(O)CC12 (centres undefined) | 5.28% (inactive) |
| C[C@H](C/C=C/C(C)(C)O)[C@H]1CC[C@@]2(C)[C@@H]3[C@@H](O[C@@H]4O[C@H](CO)[C@@H](O)[C@H](O)[C@H]4O)C=C4C(CC[C@H](O)C4(C)C)[C@]3(C=O)CC[C@]12C (some centres undefined) | -7.82% [at 30.2 µM] (inactive) |
| CC12CCC3c4ccc(O)cc4CCC3C1CC(OC1OC(C(=O)O)C(O)C(O)C1O)C2O (centres undefined) | 0.174% (inactive) |
| C[C@@H]1O[C@@H](O[C@H]2[C@H](O)[C@@H](O)[C@H](OC3CCC4(C)C5CCC(C)(C(CO)OC6OC(CO)C(O)C(O)C6O)CC5=CCC4C3(C)C)O[C@@H]2CO)[C@H](O)[C@H](O)[C@H]1O (some centres undefined) | 0.947% [at 30.2 µM] (inactive) |
| O=C1C=CC2OC(c3ccccc3)C(O)C2O1 (centres undefined) | -8.79% (inactive) |

From PubChem BioAssay (NCATS)
